Screening results (PubChem BioAssay)
In the library only some 2.4% were active in any assay of this set; here they are far more common.
Cruzain noTriton = qHTS Assay for Promiscuous and Specific Inhibitors of Cruzain (without detergent) | purified cruzain, Z-FR-AMC fluorescence, no detergent | Potency, µM, hits mostly inhibitors | 2.3% of 200,000 active; also: nearly all actives have a fitted effect of over 40% in size
Target sequence (P25779 123-467 limits assumed): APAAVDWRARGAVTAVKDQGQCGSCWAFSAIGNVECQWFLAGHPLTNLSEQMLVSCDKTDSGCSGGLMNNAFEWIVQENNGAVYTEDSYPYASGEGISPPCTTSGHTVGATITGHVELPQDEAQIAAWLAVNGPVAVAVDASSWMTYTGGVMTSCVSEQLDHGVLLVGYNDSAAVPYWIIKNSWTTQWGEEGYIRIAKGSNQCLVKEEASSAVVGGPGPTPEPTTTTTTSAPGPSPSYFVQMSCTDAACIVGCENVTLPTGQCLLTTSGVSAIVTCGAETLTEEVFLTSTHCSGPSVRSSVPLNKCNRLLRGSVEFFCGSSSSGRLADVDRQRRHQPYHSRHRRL
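Detergent-free condition (0.00005% Triton X-100) in acetate buffer pH 5.5 with DTT. 1.5 nM enzyme and compound were pre-mixed 15 min, then 2 uM Z-FR-AMC substrate added; reaction progress from fluorescence change between first and third reads (60 s).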
Cruzain inh Det = qHTS Assay for Promiscuous and Specific Inhibitors of Cruzain (with detergent); 0.43% of 200,000 active; purified cruzain, Z-FR-AMC fluorescence, 0.01% Triton; Potency, µM, actives largely listed as inhibitors; also: nearly all actives have a fitted effect of over 40% in size
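Detergent-containing arm of a paired screen for aggregation-based inhibition: 0.01% Triton X-100 present. Cruzain at 1.5 nM cleaved 2 uM Z-FR-AMC at pH 5.5 with 5 mM DTT; AMC fluorescence gain over 60 s measured activity.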
Hits are given with their value; n = inactive; u = inconclusive. Calls follow the shape of the dose curve; as a rule, active = well fitted curve in the direction sought with a large enough effect; inconclusive = small, poorly fitted or top-dose-only effect, or another doubt; inactive = no such curve, though single readings can be large; an effect the other way counts as inactive or inconclusive.

SMILES	Cruzain noTriton	Cruzain inh Det
COc1ccc(-c2[nH]nc3c2C(c2ccccc2OC(=O)N2CCOCC2)C(C#N)=C(N)O3)cc1 (configuration not stated)	u	n
Cc1ccccc1S(=O)(=O)Cc1ccc(C(=O)NCc2ccccc2Cl)o1	n	n
Cc1ccc(N(C)S(=O)(=O)c2ccc3[nH]cc(C(=O)O)c(=O)c3c2)cc1C	n	n
COc1ccc(-c2coc3cc4oc(=O)cc(C)c4cc23)cc1F	n	n
CCN(CC)CCCNC(=O)c1ccc2c(c1)sc1nc(-c3ccc(C)cc3)cn12	n	n
O=C1c2[nH]nc(-c3ccc(Br)cc3)c2C(c2cccc(O)c2)N1c1ccc(Cl)cc1 (configuration not stated)	u	n
O=C(c1ccncc1)N1CCC2(CC1)CN(c1ccccc1)C2	n	n
N#C/C(=C\c1cc([N+](=O)[O-])c(N2CCOCC2)cc1N1CCOCC1)c1nc2ccccc2[nH]1	u	n
Cc1ccc(NC(=O)c2c(Nc3ccccc3C)sc(C(=O)c3ccccc3)c2N)cc1	6.31µM	n
Nc1nonc1-c1nc2ccccc2n1CC(=O)Nc1cccc(Cl)c1Cl	n	n
Cc1cccc(NC(=O)Cn2cc(S(=O)(=O)N3CCCC3)c(S(=O)(=O)N3CCCC3)c2)c1C	n	n
COc1ccc(C(=O)c2ccccc2)c(O)c1O	n	n
CCCCOC(=O)c1c(C)oc2c1cc(NS(=O)(=O)c1cc(OC)ccc1OC)c1ccccc12	13µM	n
C=Cc1ccc(Cn2c(=O)n(-c3cccc(Cl)c3)c(=O)c3c4c(sc32)CN(C(C)=O)CC4)cc1	u	n
COc1ccc(OC)c(NC(=O)c2c(NCc3ccc(OC)c(OC)c3)sc3c2CCC(C)C3)c1 (configuration not stated)	u	n
COc1cc(/C=N/NC(=O)C(=O)/C=C2\NC3(CCCC3)Cc3ccccc32)ccc1O	n	n
O=C(Cn1cc(SCc2c(F)cccc2Cl)c2ccccc21)N1CCCC1	n	n
CCn1c(CC(=O)Nc2ccc(C)c(Cl)c2)nnc1SCc1ccc(Cl)c(Cl)c1	12.6µM	n
COc1ccccc1-c1nnc(SCC(=O)c2ccc(Cl)cc2)n1-c1ccccc1	25.1µM	n
Nc1ccc(C(=O)N2CCCC2)cc1	n	n
COc1cccc(C(=O)N2CCc3c([nH]c4ccccc34)C2c2ccc(SC)cc2)c1 (configuration not stated)	n	n
Cc1ccc2nc(-c3ccc(NC(=O)CCN4C(=O)c5ccccc5C4=O)cc3)sc2c1	u	n
COc1ccc(-c2coc3cc4oc(=O)cc(-c5ccccc5)c4cc23)cc1F	10µM	n
CC(=O)C=NCC(=O)O	n	n
c1ccc2nc3ccccc3nc2c1	n	n
SMILES	Cruzain noTriton	Cruzain inh Det
Cc1nn(C)c(C)c1CCNC(=O)Nc1cccc(Cl)c1C	n	n
CCc1ccc(C2=C(C)C(N3CCC(C(=O)NCCc4ccco4)CC3)=NS2(=O)=O)cc1	n	n
CC(=O)Nc1ccc(S(=O)(=O)NCc2ccc3c(c2)cc(C)n3C)cc1	n	n
CCOC(=O)c1cc(-c2ccccc2)n(-c2cccc(C(=O)Nc3ccc(F)c(F)c3)c2)c1C	20µM	n
CC(=O)c1ccc(NC(=O)c2ccc3c(c2)N(Cc2cccc(Cl)c2)C(=O)c2ccccc2S3(=O)=O)cc1	10µM	n
Cc1ccc(NC(=O)Cn2c(-c3nonc3N)nc3ccccc32)cc1C	4µM	7.1µM
O=C(Cn1c2c(sc1=O)C1c3ccccc3OCC1CS2)Nc1ccc(Cl)c(Cl)c1 (configuration not stated)	6.3µM	n
COc1ccc(/C=C2\N=C(SC)SC2=O)cc1OC	n	n
CCc1nnc(NC(=O)CSc2nc(-c3ccccc3)cc(-c3ccc(F)cc3)c2C#N)s1	7.9µM	n
Cc1nc(C)c(CCNC(=O)c2cccc(Cl)c2)s1	n	u
Cc1cc(Cl)nc(NC(=O)CSc2ccc(Cl)cc2)n1	n	n
CC(=O)NC(=S)Nc1ccc(NC(=O)c2cccs2)cc1	n	n
O=C(NCc1ccc(Cl)cc1)c1cc(S(=O)(=O)N2CCCCC2)c[nH]1	20µM	u
N#Cc1c(NC(=O)C(F)(F)F)sc2c3c(=O)c4ccccc4c(=O)c=3oc3ccccc3c12	n	n
Cc1ccccc1NC(=O)Cn1cc(S(=O)(=O)c2ccccc2)c(=O)c2ccccc21	n	n
Cc1ccc(S(=O)(=O)c2c(Nc3ccccc3)sc(C(=O)c3ccc4c(c3)OCO4)c2N)cc1	7.9µM	n
CC1=CC2=NC(=O)/C(=C\c3cc(C)n(-c4ccc(F)cc4)c3C)C(=N)N2O1	n	n
CN[C@H]1[C@@H](O[C@@H]2[C@H](O[C@@H]3[C@@H](O)[C@@H](O)[C@@H](N=C(N)N)[C@@H](O)[C@@H]3N=C(N)N)O[C@H](C)[C@@]2(O)C=O)O[C@@H](CO)[C@@H](O)[C@H]1O	n	n
Cc1ccc(C(=O)NC(=S)Nc2ccccc2N2CCCC2)cc1[N+](=O)[O-]	n	n
Cc1cc(=O)oc2c(O)c(O)ccc12	n	n
COC(=O)CC(=O)CSc1nc2cc(C(=O)NCC(C)C)ccc2c(=O)n1CCc1ccccc1	n	n
O=C(CNC(c1ccccc1)c1ccccc1)Nc1cc([N+](=O)[O-])ccc1Cl	25µM	n
Cc1cccc(OCc2nnc(NC(=O)c3cccs3)s2)c1	13µM	n
COC(=O)C1=C(C)NC(=S)NC1c1ccc(-c2cccc(Cl)c2)o1 (configuration not stated)	25µM	n
COc1cccc(/C=N/NC(=O)CSc2ccccc2C)c1O	n	n
SMILES	Cruzain noTriton	Cruzain inh Det
Cc1cc(C(=O)CN2C(=O)NC(c3ccccc3)(c3ccccc3)C2=O)c(C)n1Cc1ccco1	u	n
CCN(CC)c1ccc(/C=C(/C#N)c2nc3ccc(C)cc3[nH]2)c(OC(C)C)c1	25.1µM	n
O=S(=O)(c1ccccc1)c1nc(-c2ccco2)oc1NCc1ccco1	n	n
CN1CCc2nc(SCC(=O)Nc3cccc(F)c3)c(C#N)c(-c3cccs3)c2C1	20µM	n
Cc1cc(C)c(S(=O)(=O)NCCc2cc3c(C)ccc(C)c3[nH]c2=O)c(C)c1	n	n
O=C1/C(=C/c2ccccc2O)SC(=S)N1Cc1cccnc1	n	n
COc1cccc(N2CCN(CC(=O)Nc3nnc(-c4ccccc4)s3)CC2)c1	25µM	n
COc1ccc(NC(=O)Cn2c(SCc3c(F)cccc3Cl)nc3ccncc32)cc1OC	n	n
COC(=O)c1ccc(COC(=O)c2ccc(CS(=O)(=O)c3ccc(C)cc3)cc2)cc1	25µM	n
O=C(CNC(=O)/C(=C\c1ccc(Br)cc1)NC(=O)c1ccccc1)OCc1ccccc1	u	10µM
